From PubChem BioAssay (EPA / NIEHS)
The source made the active and inactive calls. How the source made its calls: active means hit-call score of the fitted dose curve at least 0.9, where 1 is the maximum; inactive means score below 0.9.

What was measured:
[1] = BSK_CASM3C_SRB: Viability Assessment in the BioMAP Diversity Plus: CASM3C Assay (AID 2283050); settings: primary human coronary artery smooth muscle cells;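 further: total protein by SRB staining as cytotoxicity measure in parallel cultures; cells exposed to compound for 24 h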
[2] = read-out: Thrombomodulin, THBD (gene 7056); assay: BSK_CASM3C_Thrombomodulin: BioMAP Diversity Plus: CASM3C Assay for Thrombomodulin Biomarker Activity (AID 2283051); settings: primary human coronary artery smooth muscle cells; actives raise or lower the signal;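 further: thrombomodulin protein level measured by ELISA 24 h after dosing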
[3] = read-out: Tissue Factor, F3 (gene 2152); assay: BSK_CASM3C_TissueFactor: BioMAP Diversity Plus: CASM3C Assay for Tissue Factor Biomarker Activity (AID 2283052); settings: primary human coronary artery smooth muscle cells; actives raise or lower the signal;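 further: cell surface tissue factor protein level read by ELISA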
[4] = read-out: Interferon-gamma inducible Protein 10 (IP10), CXCL10 (gene 3627); assay: BSK_hDFCGF_IP10: BioMAP Diversity Plus: hDFCGF Assay for Interferon-gamma inducible Protein 10 (IP10) Biomarker Activity (AID 2283053); settings: primary human foreskin fibroblasts; actives raise or lower the signal
In short: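 Cells: human dermal foreskin fibroblasts. Exposure: 24 h post-dosing. Detection: IP-10 ELISA, with values expressed against DMSO controls and fitted in both directions.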

[5] = read-out: Urokinase-type plasminogen activator receptor (uPAR), PLAUR (gene 5329); assay: BSK_CASM3C_uPAR: BioMAP Diversity Plus: CASM3C Assay for Urokinase-type plasminogen activator receptor (uPAR) Biomarker Activity (AID 2283054); settings: primary human coronary artery smooth muscle cells; actives raise or lower the signal;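 further: cell-surface uPAR protein level quantified by ELISA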
[6] = read-out: Vascular cell adhesion molecule 1 (VCAM1), VCAM1 (gene 7412); assay: BSK_CASM3C_VCAM1: BioMAP Diversity Plus: CASM3C Assay for Vascular cell adhesion molecule 1 (VCAM1) Biomarker Activity (AID 2283055); settings: primary human coronary artery smooth muscle cells; actives raise or lower the signal;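 further: VCAM-1 protein level quantified by ELISA on the cells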
[7] = read-out: Collagen III, COL3A1 (gene 1281); assay: BSK_hDFCGF_CollagenIII: BioMAP Diversity Plus: hDFCGF Assay for Collagen III Biomarker Activity (AID 2283056); settings: primary human foreskin fibroblasts; actives raise or lower the signal
In short: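 ELISA readout of Collagen III in human dermal (foreskin) fibroblasts, taken 24 h post-treatment. Gain or loss relative to DMSO vehicle fitted in both directions.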

[8] = read-out: Epidermal growth factor receptor (EGFR), EGFR (gene 1956); assay: BSK_hDFCGF_EGFR: BioMAP Diversity Plus: hDFCGF Assay for Epidermal growth factor receptor (EGFR) Biomarker Activity (AID 2283057); settings: primary human foreskin fibroblasts; actives raise or lower the signal
In short: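 Dosing human primary skin fibroblasts, then measuring surface EGFR by ELISA at 24 h, gives the endpoint; gains and losses relative to DMSO were fitted in both directions.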

[9] = read-out: Interleukin-8 (IL8), CXCL8 (gene 3576); assay: BSK_hDFCGF_IL8: BioMAP Diversity Plus: hDFCGF Assay for Interleukin-8 (IL8) Biomarker Activity (AID 2283058); settings: primary human foreskin fibroblasts; actives raise or lower the signal
In short: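 IL-8 levels read by ELISA at 24 hours after dosing human skin fibroblast cultures. Parallel SRB staining assessed overt cytotoxicity, and gain or loss of signal was fitted against DMSO control.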

[10] = BSK_hDFCGF_Proliferation: Cell Proliferation Assessment in the BioMAP Diversity Plus: hDFCGF Assay (AID 2283059); settings: primary human foreskin fibroblasts;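 further: curves fitted for both rise and fall of signal versus DMSO baseline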
In short: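 Steps: dose primary human dermal fibroblasts (foreskin); […] fix in 10% TCA; stain with 0.1% SRB; read 560 nm; fit gain or loss of signal against DMSO.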

Measured: AC50

Clc1ccc(Cl)cc1
inactive: all assays above

Nn1cnnc1
not listed: [8]
inactive: all other assays above

CCC(C)(c1ccc(O)cc1)c1ccc(O)cc1
active: [2] 26.5 µM | [4] 30.1 µM | [7] 20 µM | [10] 30.4 µM
not listed: [8]
inactive: all other assays above

Cc1ccccc1[N+](=O)[O-]
not listed: [8]
inactive: all other assays above

Clc1ccc(C(c2ccccc2Cl)C(Cl)(Cl)Cl)cc1 (centres undefined)
inactive: [3]
active: [1] 22.8 µM | [2] 19.6 µM | [4] 7.73 µM | [5] 25.6 µM | [6] 11.7 µM | [7] 6.51 µM | [9] 10.8 µM | [10] 6.94 µM

c1cc2ccc3cccc4ccc(c1)c2c34
active: [10] 15 µM
not listed: [8]
inactive: all other assays above

ClC1=C(Cl)[C@]2(Cl)[C@@H]3[C@@H]4C[C@@H]([C@H]5O[C@@H]45)[C@@H]3[C@@]1(Cl)C2(Cl)Cl
active: [10] 8.97 µM
not listed: [8]
inactive: all other assays above

Cc1cccc([N+](=O)[O-])c1
not listed: [8]
inactive: all other assays above

O=S(=O)(O)C(F)(F)C(F)(F)C(F)(F)C(F)(F)F
not listed: [8]
inactive: all other assays above

CCOC(=O)C(O)(c1ccc(Cl)cc1)c1ccc(Cl)cc1
inactive: [3] | [5] | [9]
active: [1] 29.5 µM | [2] 15 µM | [4] 28.5 µM | [6] 20 µM | [7] 30.2 µM | [10] 30.9 µM

CCC(C)c1cc([N+](=O)[O-])cc([N+](=O)[O-])c1O (centres undefined)
active: [1] 30.2 µM | [5] 31.3 µM | [10] 3.85 µM
not listed: [8]
inactive: all other assays above

CC(C)(c1ccccc1)c1ccc(O)cc1
active: [1] 29.5 µM | [2] 20 µM | [4] 34.1 µM | [6] 28.6 µM | [7] 32.2 µM | [9] 30.8 µM | [10] 29.3 µM
inactive: [3] | [5]

N#Cc1ccc(N(CC(N)=O)CC(F)(F)F)cc1C(F)(F)F
not listed: [8]
inactive: all other assays above

CN(C)c1nc(=O)n(C2CCCCC2)c(=O)n1C
not listed: [8]
inactive: all other assays above

C1CC2OC2CC1C1CO1 (centres undefined)
not listed: [8]
inactive: all other assays above

CCOCCOC(C)=O
not listed: [8]
inactive: all other assays above

Clc1ccc(C(Cl)(Cl)Cl)cc1
not listed: [8]
inactive: all other assays above

COS(=O)(=O)OC
not listed: [8]
inactive: all other assays above

O=C(NC(=O)c1c(F)cccc1F)Nc1cc(Cl)c(OC(F)(F)C(F)F)c(Cl)c1
not listed: [8]
inactive: all other assays above

O=C(N[C@H]1CN2CCC1CC2)c1cc2ccoc2cn1
not listed: [8]
inactive: all other assays above

CCCCCCCCCc1ccc(O)cc1
active: [1] 34.1 µM | [2] 37.8 µM | [3] 28.7 µM | [4] 14.1 µM | [5] 38.2 µM | [6] 33.6 µM | [7] 9.87 µM | [9] 17.2 µM | [10] 5.93 µM

Cc1cc(-c2ccc(N)c(C)c2)ccc1N
not listed: [8]
inactive: all other assays above

Nc1ccc(-c2ccc(N)cc2)cc1
not listed: [8]
inactive: all other assays above

CCCCCCCCCC[N+](C)(C)CCCCCCCCCC
inactive: [2]
active: [1] 5.43 µM | [3] 1.69 µM | [4] 2.44 µM | [5] 3.56 µM | [6] 5.15 µM | [7] 1.76 µM | [9] 3.01 µM | [10] 0.154 µM

CCCCCCCCOC(=O)c1ccccc1C(=O)OCCCCCCCC
not listed: [8]
inactive: all other assays above

CC1=C2C[C@H]3[C@@H](CC=C4C[C@@H](O)CC[C@@]43C)[C@@H]2CC[C@]12O[C@@H]1C[C@H](C)CN[C@H]1[C@H]2C
not listed: [8]
inactive: all other assays above

O=C(O)C(F)(F)C(F)(F)C(F)(F)C(F)(F)C(F)(F)F
not listed: [8]
inactive: all other assays above

CC(C)(O)C(=O)Nc1ccc([N+](=O)[O-])c(C(F)(F)F)c1
not listed: [8]
inactive: all other assays above

ClC1=C(Cl)[C@]2(Cl)[C@@H]3[C@H]4C[C@H]([C@@H]5O[C@H]45)[C@@H]3[C@@]1(Cl)C2(Cl)Cl
active: [3] 7.07 µM | [10] 6.6 µM
not listed: [8]
inactive: all other assays above

Cc1cc(O)ccc1Cl
not listed: [8]
inactive: all other assays above

CC(c1ccc(O)cc1)(c1ccc(O)cc1)c1ccc(O)cc1
inactive: [2] | [3]
active: [1] 4.79 µM | [4] 25.6 µM | [5] 6.77 µM | [6] 5.31 µM | [7] 3.78 µM | [9] 36.6 µM | [10] 23.6 µM

O=C(NC(=O)c1cc(F)c(F)cc1Cl)Nc1cc(F)ccc1N1CCC(C(=O)O)CC1
not listed: [8]
inactive: all other assays above

O=NN(c1ccccc1)c1ccccc1
active: [2] 4.46 µM
not listed: [8]
inactive: all other assays above

CCC(=O)O[C@H]1CC[C@H]2[C@@H]3CCC4=CC(=O)CC[C@]4(C)[C@H]3CC[C@]12C
inactive: [1] | [2] | [3] | [5] | [6]
active: [9] 38.2 µM | [10] 30.6 µM

C=CC(=O)NCNC(=O)C=C
not listed: [8]
inactive: all other assays above
